PubChem BioAssay (NCATS)
Records with an inconclusive call do not appear. A number with no mark means an inactive call. The source made the active and inactive calls. Calls follow the shape of the dose curve; as a rule, active = well fitted inhibition curve with a large enough effect; inconclusive = small, poorly fitted or top-dose-only effect; inactive = no such curve, though single readings can be large or run the other way. Where a SMILES comes first, the peptide text is derived from it. [ ]: non-standard residue; d: D form. ξ: configuration not given here. ξPhe(βξ-Me) = CC(c1ccccc1)C(N)C(=O)O; GABA = NCCCC(=O)O

System: Zika virus NS2B-NS3 protease (linked construct)
Experiment: Primary screen NINDS Rhodamine qHTS for Zika virus inhibitors (AID 1347160); also: nearly all actives have a fitted effect of over 55% in size
Details: purified NS2B-NS3 protease, Rhodamine110 substrate fluorescence; series mostly up to 57.1 µM; activity change, negative = inhibition: at the top concentration
How it was run: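 In 10 mM Tris-HCl pH 8.0 containing 0.01% Tween 20, linked NS2B-NS3 protease (25 nM final) is exposed to test compounds for 15 min. Cleavage of 1.5 microM Rhodamine110 substrate is tracked by fluorescence over 15 min.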
% is scaled to controls: 0 for no effect and ±100 for the full control effect; potency is read from the fitted curve at half-maximal effect.

SMILES	activity change, negative = inhibition	Potency
COC1CCCC/C(C)=C/C2C=C(C)C(C)C3C(CC(C)C)NC(=O)C23C(=O)C1 (configuration not stated)	-8.97% [at 33.1 µM]	–
CC(C)CC1NC(=O)C(C(C)c2ccccc2)NC(=O)C(C(C)C)NC(=O)C(C)NC(=O)CCCNC(=O)C(Cc2c[nH]c3ccccc23)NC(=O)C(C)NC1=O (stereo not drawn) (cyclo([GABA]AV[ξPhe(βξ-Me)]LAW); configuration not given here)	-18% [at 15.1 µM]	–
CC1(C)O[C@@]2(C)CC[C@@H]1C[C@@H]2OC1OC(CO)C(O)C(O)C1O (some centres not stated)	–	11.2 µM (active)
CC1(CCC(=O)O)C(=O)C=CC23CC4CC(OC4(C)C2O)C13 (configuration not stated)	27% [at 33.1 µM]	–
COc1ccc([C@H]2Cc3cccc(O)c3C(=O)O2)cc1	6.44%	–
CC(C)=CCC[C@](C)(O[C@@H]1O[C@H](CO[C@@H]2OC[C@@H](O)[C@H](O)[C@H]2O)[C@@H](O)[C@H](O)[C@H]1O)[C@H]1CC[C@]2(C)[C@@H]1[C@H](O)C[C@@H]1[C@@]3(C)CC[C@H](O[C@@H]4O[C@H](CO)[C@@H](O)[C@H](O)[C@H]4O[C@@H]4O[C@H](CO)[C@@H](O)[C@H](O)[C@H]4O)C(C)(C)[C@@H]3CC[C@]12C	15.8% [at 33.1 µM]	–
CC(=O)N[C@H]1[C@H](O[C@H]2CC[C@@]3(C)C(CC[C@]4(C)C3CC=C3C5CC(C)(C)CC[C@]5(C(=O)O)[C@H](O[C@@H]5O[C@H](CO)[C@@H](O)[C@H](O)[C@H]5O)C[C@]34C)C2(C)C)O[C@H](CO[C@@H]2OC[C@H](O)[C@H](O)[C@H]2O[C@@H]2OC[C@@H](O)[C@H](O)[C@H]2O)[C@@H](O)[C@@H]1O (some centres not stated)	-1.46% [at 15.1 µM]	–
